Screening data from PubChem.
Shown are actives, neighbours in structure and some others; about 4.3% of the full set was active somewhere.
GRIN3A LBD mod: NR3A (human) ligand-binding domain modulation; Tm shift relative to glycine control, % at 25 µM; 340,000 compounds, 2.5% hits; NR3A LBD differential scanning fluorimetry, Tm shift; 0% = protein alone, 100% = glycine-bound protein;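 active = melting temperature shift of at least 10% of the positive control shift, at one fixed dose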
FAS TE block: blocks the thioesterase domain of human fatty acid synthase; P49327; recombinant FAS-TE, OMFH fluorogenic substrate, fluorescence endpoint; inhibition, % at 15 µM; 360,000 compounds, 0.67% hits;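 active = compounds whose normalised, plate-corrected inhibition of enzyme fluorescence in the single-dose primary screen is 50% or more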
NadD block: blocks S. aureus nicotinate mononucleotide adenylyltransferase; inhibition, % at 20 µM; AID 602399; 360,000 compounds, 0.78% hits; purified NadD enzyme, colorimetric absorbance read-out; in the data active = inhibition above about 26%
rCAG binder-1: molecules binding r(CAG) RNA repeats; inhibition, % at 3 µM; 370,000 compounds, 1.3% hits; r(CAG) RNA repeat, TO-PRO-1 dye displacement fluorescence; AID 651821;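 active = inhibition above the plate cutoff, the mean of all test compounds on that plate plus 3 SD, cut at about 35% in these data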;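 also: higher means more dye released from RNA so lower well fluorescence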
rCAG bind conf: r(CAG) RNA repeat binding, confirmation; shares compounds with rCAG binder-1; TO-PRO-1 dye displacement fluorescence; inhibition, % at 3 µM; 4,300 compounds, 70% hits; AID 652065;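 active = inhibition above a per-plate cutoff, the mean inhibition of sample wells plus 3 SD, cut at about 35% in these data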;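 also: loss of TO-PRO-1 fluorescence as compound displaces dye from 1x1 AA loop RNA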
dCAG dye counter: DNA CAG dye complex inhibition counter-screen | shares compounds with rCAG binder-1 | d(CAG) DNA oligo TO-PRO-1 dye displacement, fluorescence | inhibition, % at 3 µM | 4,300 compounds, 94% hits;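 active = inhibition above its plate's cutoff, the mean test-well inhibition plus 3 SD, cut at about 4.8% in these data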;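 also: hits displace the dye from DNA and so lower well fluorescence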
dCAG dye DR: counter-screen for rCAG binders: inhibitors of DNA CAG TO-PRO-1 complex; shares compounds with rCAG binder-1; DNA CAG/GTC duplex TO-PRO-1 dye displacement fluorescence; IC50, µM; 250 compounds, 20% hits; AID 686960; in the data active = IC50 below about 10 µM
dCAG DNA bind: counter-screen for rCAG binders: DNA CAG TO-PRO-1 complex inhibitors, late stage. 30 compounds, 80% hits. AID 720649. IC50, µM. shares compounds with rCAG binder-1. d(CAG) DNA duplex TO-PRO-1 dye displacement, fluorescence
rCAG binder-2: binds r(CAG) RNA repeats in late stage dose response | shares compounds with rCAG binder-1 | 30 compounds, 100% hits | r(CAG) RNA TO-PRO-1 dye displacement, fluorescence | IC50, µM
Hits are given with their value; i = inactive; nt = no result shown. Unless noted, no rule for the calls is given here.

SMILES	GRIN3A LBD mod	FAS TE block	NadD block	rCAG binder-1	rCAG bind conf	dCAG dye counter	others
O=[N+]([O-])c1cc(-c2nnc(Nc3ccc(O)cc3)c3ccccc23)ccc1N1CCOCC1	i	i	i	i	nt	nt
Cc1cc(C)c(C#N)c(Sc2nc(C)c([N+](=O)[O-])c(C)c2C#N)n1	nt	i	i	i	nt	nt
COc1cccc(/C=C/C(=O)OCC(=O)Nc2ccc(S(=O)(=O)N3CCCC3)cc2)c1	i	i	i	i	nt	nt
Cn1c(Cc2cccs2)nnc1SCC(=O)Nc1ccc(OCc2ccccc2)cc1	nt	nt	nt	i	nt	nt
N#Cc1c(SCC(=O)Nc2nc3ccccc3s2)sc2c(O)cc(=O)[nH]c12	i	i	i	63.2	60.2	26.2	dCAG dye DR=9.34
COC(=O)[C@@]12CCCCC3=C1N(CCC3)C(=O)[C@H]2CC(=O)N1CCN(C(=O)C2CC2)CC1	nt	nt	nt	i	nt	nt
CCc1nnc(NS(=O)(=O)c2ccc(NC(=O)c3cc(Cl)ccc3[N+](=O)[O-])cc2)s1	i	i	i	45.2	i	5.9
NS(=O)(=O)c1cccc(NC(=O)c2ccccc2NS(=O)(=O)c2ccc(F)cc2)c1	i	i	i	38	38	12
O=C(CSc1nnc(-c2ccccn2)n1-c1ccc(Cl)cc1)Nc1ccc2c(c1)OCCO2	nt	nt	nt	i	nt	nt
Cc1cc(C(c2ccc(C)o2)c2ccc(C)o2)c(O)c([N+](=O)[O-])c1	i	i	i	54	i	8.5
N=C1/C(=C\c2ccc(-c3cccc(Cl)c3)o2)C(=O)N=C2SC=C(c3ccccc3)N12	13	i	75	65	66	41
C/C(=N/NC(=O)c1cc2ccccc2cc1O)c1ccco1	i	i	i	51	i	9.0
CCS(=O)(=O)c1ccc(O)c(NC(=O)c2ccc(S(=O)(=O)N3CCCCCC3)cc2)c1	i	i	i	37	46	11
COC(=O)C[C@H]1CC[C@H]2[C@@H](COc3ccc(NC(=O)Nc4ccccc4)cc3C(=O)N2C)O1	nt	nt	nt	i	nt	nt
Cc1c(C(=O)N/N=C/c2ccccc2Cl)[nH][nH]c1=O	nt	nt	nt	i	nt	nt
CCOc1ccc(N2CSC3=C(C#N)C(c4ccco4)CC(=O)N3C2)cc1 (configuration not stated)	i	i	i	69	48	17
CCN(Cc1ccccc1)C(=O)COC(=O)c1cnc(C)cn1	i	i	i	i	nt	nt
O=C(O)c1cccc(NS(=O)(=O)c2ccc(-c3ccc(S(=O)(=O)Nc4cccc(C(=O)O)c4)cc3)cc2)c1	i	i	i	43.4	i	i
C[C@H]1COc2cc(Br)ccc2S(=O)(=O)N1Cc1cn(Cc2ccc(Cl)cc2)nn1	nt	nt	nt	i	nt	nt
O=C(N/N=C/c1ccc(F)cc1)c1cc(-c2ccccn2)nc2ccccc12	i	i	i	i	nt	nt
O=C(O)C/C(=C\c1cc(Cl)c2c(c1)OCO2)c1nc2ccccc2s1	i	i	i	47	45	18
Cc1ccccc1NC(=O)N(C)[C@H]1C[C@H]2c3[nH]c4c(-c5ccc6c(c5)OCO6)cccc4c3CCN2C(=O)[C@H]1[C@H](C)O	nt	nt	nt	i	nt	nt
CC(C)C[C@@H](CN1CCCC1CN1C(=S)NC[C@@H]1Cc1ccccc1)N1C[C@H](Cc2ccccc2)N(CCc2ccccc2)C1=S (some centres not stated)	nt	i	i	i	nt	nt
O=C(NN1C(=O)/C(=C/C=C/c2ccco2)SC1=S)c1ccncc1	i	i	i	76.6	81.2	47.5
CC(C)CN1C(=O)C[C@@]2(C(=O)N(C)c3ccc(NS(=O)(=O)c4ccc(F)cc4)cc32)C1c1ccccc1 (some centres not stated)	nt	nt	nt	i	nt	nt
Cc1ccc(C)c(NC(=O)c2ccccc2NS(=O)(=O)c2cc([N+](=O)[O-])ccc2C)c1	17	i	i	40	77	43
Cc1ccc2nc3c(cc(C(=O)NCc4ccco4)c(=N)n3Cc3ccco3)c(=O)n2c1	i	i	i	i	nt	nt
Oc1ccc(-c2nnc(-c3ccc(O)cc3)nn2)cc1	i	i	i	i	nt	nt
CCCCn1cnc2c(=O)[nH]ccc21	nt	nt	nt	i	nt	nt
